Our source for the inhibition values is PubChem BioAssay AID1850 (Southern Research Specialized Biocontainment Screening …, 2009).

Values joined by “and” are separate entries in the source; they are usually repeats but may differ in a detail not shown here. Equal entries are not always repeated. In all, about 310,000 compounds went through this assay and about 1,000 (0.32%) were called active. Only a sample is shown. Potency and affinity values are given separately. A number with no mark means an inactive call. The rule behind the calls is not given here.

The nature of this assay: Inhibition of PhoP regulon, Salmonella typhi GFP reporter cells, confirmation, 4 h (AID 1850).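 Note: 0% = induced wells with vehicle and 100% = uninduced wells.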 The following applies: Salmonella Typhi PhoP-promoter GFP reporter, fluorescence, at 50 µM, stronger effect = higher value.
A word on the inhibition: it is the relative decrease from the control value, in per cent. On to `O=C(CSc1ccccn1)N1CCCC(Nc2ccc(F)c(F)c2)C1` (stereo unspecified), for which the inhibition was -15.8%.

As for `CC(C)(C)OC(=O)NCc1ccc(CNC(=O)c2[nH]cnc2C(=O)N[C@@H](Cc2ccccc2)C(=O)OC(C)(C)C)cc1`, the inhibition is -19.7%.

Regarding `COc1ccc(CCC(=O)NNC(=O)Nc2cccc(Cl)c2)cc1`, the inhibition is -3.45%.

On to `Cc1cc(C(=O)Nc2cccnc2)no1`, for which the inhibition was -7.65%.

For the compound `N#CCSc1nc(-c2ccccc2)c2cc(Cl)ccc2n1`, the inhibition was -0.85%.

Consider `COCCCn1c(=O)c2ccccc2n(Cc2cc(C(=O)OC)ccc2OC)c1=O`, for which the inhibition is 5.08%.

In the case of `CCOC(=O)CC1C(=O)NCCN1C(=O)c1cccc(OC)c1` (stereo unspecified), the inhibition was -7.55%.

Turning to `COCCn1nnnc1C(c1ccc(OC)c(OC)c1)N1CCN(c2nc3ccccc3s2)CC1` (stereo unspecified), the inhibition was -9.37%.

For the compound `COc1ccccc1N1CCN(S(=O)(=O)CCNC(=O)C2CCCCC2)CC1`, the inhibition is -2.35%.

Regarding `CCOc1ccc(NC(=O)CSC(N)=O)cc1`, the inhibition was -9.69%.

Consider `N#CCSCC(=O)Nc1ccc(Cl)cc1`, for which the inhibition is 6.54%.

Consider `O=C(N/N=C\c1ccc(O)c([N+](=O)[O-])c1)c1ccccc1-n1cccc1`, for which the inhibition is -6.79%.

For the compound `COc1ccc(N(CN2C(=O)c3ccccc3C2=O)C(=O)COc2ccc(Cl)cc2Cl)cc1`, the inhibition was -5.69%.

`CN(C)CCCN1c2ccccc2Sc2ccc(Cl)cc21`: the inhibition is 9.15%.

On to `CN(C)CCCN1c2ccccc2CCc2ccccc21`, for which the inhibition is 8.39% and 6.67%.

As for `CCNS(=O)(=O)c1ccc(NC(=O)c2ccc(Cn3cc(Br)cn3)o2)cc1`, the inhibition is -4.21%.

Regarding `O=C(CCn1nc(-c2ccccc2)c2ccccc2c1=O)N1CCN(c2ccccc2)CC1`, the inhibition is 6.41%.

Consider `CC1CCN(C(=O)Cn2cnc3c(cnn3C(C)(C)C)c2=O)CC1`, for which the inhibition is -6.14%.

Turning to `Cc1nc(SCC(=O)c2ccccc2)[nH]c(=O)c1Oc1ccc(Cl)cc1`, the inhibition is -6%.

With `COc1ccc(C2CC(=O)c3c(ccc4ccccc34)N2)cc1OC` (stereo unspecified), the inhibition was 2.44%.

Consider `Cc1ncc(/C=C2\C(=O)Nc3ccccc32)[nH]1`, for which the inhibition is -10.1%.

Consider `Cc1cccc(NC(=O)CSc2nc(=O)n3ccccc3n2)c1C`, for which the inhibition is 4.11%.

As for `Fc1ccc(Nc2nnc(C(F)(F)F)s2)cc1`, the inhibition was -1.74%.

For the compound `FC(F)(F)c1nnc(Nc2ccc(Cl)cc2)s1`, the inhibition is 13.5%.

In the case of `Cc1ccc(C(=O)N/C(N)=N/c2nc3ccccc3o2)cc1`, the inhibition was -27.8%.

In the case of `O=C(COC(=O)c1ccco1)NC(c1ccccc1)c1ccccc1`, the inhibition is -14.2%.

As to `CN(CC(=O)O)S(=O)(=O)c1ccc2c(c1)NC(=O)CC(=O)N2`, the inhibition is 12.4%.

As for `COc1ccccc1CN1C[C@@H]2C[C@@H](c3ccccc3C)N3CCC[C@@]23C1=O`, the inhibition was -4.27%.

In the case of `COCCNc1nc(-c2cc(-c3ccccc3)on2)cc(C(C)C)n1`, the inhibition is -5.87%.

Turning to `Cc1c(C(=O)Nc2c(N)nc(SCC(=O)NCC3CCCO3)[nH]c2=O)cccc1[N+](=O)[O-]` (stereo unspecified), the inhibition was -5.44%.

`CCOC(=O)C1CCN(C(=S)NC2CC3C=CC2C3)CC1` (stereo unspecified): the inhibition was 6.08%.

Consider `COc1ccc(-n2nc(C)cc2N)cc1`, for which the inhibition is 4.84%.

Take `O=C(NNC(=S)NC(=O)c1cccs1)c1ccc(O)cc1`: the inhibition is -3.75%.

On to `Cc1cccc(C(=O)NC(=S)NNC(=O)c2cccs2)c1`, for which the inhibition was -3.39%.

Consider `COc1ccc(C(=O)NC(=S)NNC(=O)c2ccc(C)cc2)cc1`, for which the inhibition is 18.1%.

Consider `COc1ccc(C(=O)NNC(=S)NC(=O)c2ccc(Cl)cc2)cc1`, for which the inhibition was 4.94%.

As for `COc1ccc(C(=O)NNC(=S)NC(=O)c2ccc(OC)cc2)cc1`, the inhibition is 5.93%.

For `Cc1cccc(C(=O)NNC(=S)NC(=O)c2ccccc2)c1`, the inhibition was 18.6%.

For the compound `Cc1ccc(CSc2nnc(-c3cccc(S(=O)(=O)N4CCOCC4)c3)n2CC(C)C)cc1`, the inhibition is 10.2%.

Consider `CCOC(=O)[C@@H]1CCNC[C@@H]1c1ccccc1`, for which the inhibition is -2.58%.

As for `CCC(C)Sc1nnc(NC(=O)c2ccco2)s1` (stereo unspecified), the inhibition was -2.84%.

Take `CC(C)(C)c1ccccc1N=Cc1ccc2ccccc2n1`: the inhibition is -21.3%.

With `Cc1onc(-c2ccc(Cl)cc2)c1-c1ccnn1S(=O)(=O)c1cccc(C(F)(F)F)c1`, the inhibition is -8.24%.

For `Cc1ccccc1NC(=S)N(Cc1cccnc1)Cc1ccccc1Cl`, the inhibition is -8.27%.

Turning to `CCOC(=O)C1CCN(Cc2c(F)cccc2Cl)CC1`, the inhibition was -1.3%.

For the compound `COc1ccc(C(=O)C2CCCN(C(=O)c3ccc(F)cc3)C2)cc1OC` (stereo unspecified), the inhibition is -6.1%.

As for `O=C(Nc1ccc(F)cc1)c1cccnc1`, the inhibition is -6.59%.

Turning to `Cc1ccc(C2N=C(N)Nc3nc4ccccc4n32)cc1` (stereo unspecified), the inhibition was -13.9%.

With `Cc1cccc(C2N=C(N)Nc3nc4ccccc4n32)c1` (stereo unspecified), the inhibition is 1.47%.

On to `NC1=NC(c2ccccc2Cl)n2c(nc3ccccc32)N1` (stereo unspecified), for which the inhibition is 4.77%.

For `CCOC(=O)C1=C(C)Nc2nc3ccccc3n2C1c1ccccc1` (stereo unspecified), the inhibition was -6.62%.

In the case of `CCn1c2ccccc2c2cc(C3N=C(N)Nc4nc5ccccc5n43)ccc21` (stereo unspecified), the inhibition is 6.06%.

For `NC1=NC(c2ccc(Cl)cc2)n2c(nc3ccccc32)N1` (stereo unspecified), the inhibition was -5.56%.

For `CCCCCOc1ccc(CSCCNC(=S)Nc2ccccc2)cc1`, the inhibition is -18.1%.

For the compound `CC(C)CN(C(=O)COC(=O)CSc1ccccc1F)c1c(N)n(Cc2ccccc2)c(=O)[nH]c1=O`, the inhibition was 4.09%.

Regarding `COc1cc(C2/C(=C(\O)c3ccc4c(c3)CC(C)O4)C(=O)C(=O)N2CCN2CCOCC2)cc(OC)c1OC` (stereo unspecified), the inhibition is -7.62%.

With `CC(C)(C)NC(=O)/C(=C/c1ccccc1F)NC(=O)c1ccc([N+](=O)[O-])cc1`, the inhibition was 7.24%.

Turning to `CC(C)NC(=O)NC(=O)CN1C(=O)NC2(CCc3ccccc3C2)C1=O` (stereo unspecified), the inhibition is -20.4%.

For the compound `C/C=C/C(=O)Nc1nnc(C2CCCCC2)s1`, the inhibition is -12.4%.

For the compound `COC(=O)C1CCCCN1C(=O)c1ccc2oc(Cc3ccccc3)nc2c1` (stereo unspecified), the inhibition is -3.48%.

Regarding `COc1ccccc1CC(=O)NNS(=O)(=O)c1cccc([N+](=O)[O-])c1`, the inhibition is -15.1%.
